Experimental data as given in PubChem BioAssay (NCI).
This is part of a sample that, as a whole, favours compounds with a hit. Of some 83,000 tested, about 20% had one in any assay.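 Method: cells in 96-well plates; compound added at one concentration; 48 h incubation; percent growth measured; values under 10 scored active.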 Unmarked numbers belong to inactive results. Activity calls are given as the source filed them.

The molecules below were run on ACHN renal (assay: NCI-60 one-dose screen, 48 h (100 = growth as untreated, 0 = no growth, -100 = all killed)). Settings: 10 µM unless noted.

SMILES | growth
COC(=O)c1cccc2c1N(C)c1c(cccc1C(=O)OC)CC2 | 104%
COc1ccc(/C=C2\N=C(c3ccccc3)N(C(=O)c3ccccc3O)NC2=O)cc1 | 103%
c1cc2[nH]ncc2cc1-c1nc2ccc3[nH]ncc3c2c2c1CCC2 | 23.8%
O=C(Oc1ccccc1[N+](=O)[O-])C1CCCN1C(=O)OCc1ccccc1 (stereo not drawn) | 105%
COc1ccc(CCNC2=CC(=O)CCC2)cc1OC | 110%
O=C(Nc1ccncc1)C(=O)c1cn(S(=O)(=O)c2ccc(Cl)cc2)c2ccccc12 | 52.8%
O=C(Nc1cccc(-n2cc(-c3ccncc3)c(-c3ccc(Cl)c(O)c3)n2)c1)Nc1ccc(Cl)c(Cl)c1 | 12.8%
O=C(Nc1ccncc1)C(=O)c1cn(S(=O)(=O)c2ccccc2F)c2ccccc12 | 56.8%
O=C(c1ccccc1)C1OC1c1ccc([N+](=O)[O-])cc1 (stereo not drawn) | 75.3%
Cc1ccc(Cc2c(C=O)nc(N)[nH]c2=O)c2ccccc12 | 107%
CCN(CC)CCOC(=O)C(c1ccccc1)(c1ccccc1)C(C)C | 92.8%
COc1ccc(C(=O)N2NC(=O)/C(=C/c3cn(-c4ccccc4)nc3-c3ccccc3)N=C2c2ccccc2)cc1 | 106%
CC(C)(C)OC(=O)NC(CSCc1ccccc1)C(=O)ON1C(=O)CCC1=O (stereo not drawn) | 101%
COc1ccc(C2=C(c3cc(OC)c(OC)c(OC)c3)C(=O)CC2)cc1 | 37.8%
COc1ccc(C(=O)N2NC(=O)/C(=C/c3ccccc3F)N=C2c2ccccc2)cc1 | 122%
C/C(=C\c1ccc(OCC(=O)O)c(Cl)c1Cl)[N+](=O)[O-] | 110%
COc1ccc(-c2cc3c(OC)c(OC)c(OC)cc3oc2=O)cc1 | 66.8%
COc1ccc(Nc2ncccc2C(=O)NCc2cn(Cc3cccc(Oc4ccccc4)c3)nn2)c(OC)c1 | 48%
CC(=O)Nc1scc[n+]1Cc1ccccc1 | 107%
COc1cc2c(c(OC)c1OC)-c1ccc(N)c(=O)cc1[C@@H](NC(C)=O)CC2 | 27.5%

SMILES | growth
O=C([O][Sn]([O]C(=O)c1ccccn1)([c]1ccccc1)[c]1ccccc1)c1ccccn1 | 100%
COC(OC)c1ccccc1 | 102%
Fc1ccc(Nc2nc(NCCNc3ccnc4cc(Cl)ccc34)nc(N3CCOCC3)n2)cc1 | 55.4%
COc1ccc(-c2nc3sc(-c4cc(OC)c(OC)c(OC)c4)nn3c2/C=C2/C(=O)Nc3ccc(F)cc32)cc1 | -15.7% (active)
Cc1ccc(S(=O)(=O)n2cc(C(=O)C(=O)Nc3ccncc3)c3ccccc32)cc1 | 52.3%
COc1ccc(Nc2ncccc2C(=O)NCc2cn(Cc3cccc(Oc4ccccc4)c3)nn2)cc1 | 51.2%
CC1=C(C#N)C(=O)NC(C)C1 (stereo not drawn) | 102%
Cc1cc(C2=NNC(=O)Cc3cc4c(cc32)OCCO4)cc(C)c1N | 48.7%
CCOC(=O)C1=C(C)NC(C)=C(C(=O)OCC)C1(C)C | 106%
O=C(Nc1ccncc1)C(=O)c1cn(S(=O)(=O)c2ccc(Br)cc2)c2ccccc12 | 58%
CC1CCC(C)N(C)C1 (stereo not drawn) | 105%
CCC(C)/C(=C\C#N)NCCCN/C(=C/C#N)C(C)CC (stereo not drawn) | 97.1%
CC1(c2ccc(Cl)cc2)OC(=O)CC(=O)O1 | 98.5%
CCN(CC)CCOc1ccc(Cl)c(C)c1 | 104%
Nc1cccc(Cl)c1N | 90.4%
O=[N+]([O-])c1cc(Cl)c2[nH]c3c(Cl)cc([N+](=O)[O-])cc3c2c1 | -10.3% (active)
CSc1nc2c(c(=O)[nH]1)C(c1ccc(C)cc1)C=C(C(=O)O)N2 (stereo not drawn) | 106%
COc1cc(/C=C/C(=O)/C=C/c2cc(OC)c3c(c2)OCO3)cc2c1OCO2 | 102%
Oc1ccccc1/C=N/NC(=S)NC1CC2C=CC1C2 (stereo not drawn) | 73.6%

Each molecule was assayed on CAKI-1 renal in the same assay as above. Settings: 10 µM unless noted.

SMILES | growth
COC(=O)c1cccc2c1N(C)c1c(cccc1C(=O)OC)CC2 | 97.7%
COc1ccc(/C=C2\N=C(c3ccccc3)N(C(=O)c3ccccc3O)NC2=O)cc1 | 97.9%
c1cc2[nH]ncc2cc1-c1nc2ccc3[nH]ncc3c2c2c1CCC2 | 23.3%
O=C(Oc1ccccc1[N+](=O)[O-])C1CCCN1C(=O)OCc1ccccc1 (stereo not drawn) | 93.7%
COc1ccc(CCNC2=CC(=O)CCC2)cc1OC | 102%
O=C(Nc1ccncc1)C(=O)c1cn(S(=O)(=O)c2ccc(Cl)cc2)c2ccccc12 | 44.9%
O=C(Nc1cccc(-n2cc(-c3ccncc3)c(-c3ccc(Cl)c(O)c3)n2)c1)Nc1ccc(Cl)c(Cl)c1 | 22.5%
O=C(Nc1ccncc1)C(=O)c1cn(S(=O)(=O)c2ccccc2F)c2ccccc12 | 35.6%
O=C(c1ccccc1)C1OC1c1ccc([N+](=O)[O-])cc1 (stereo not drawn) | 72.7%
Cc1ccc(Cc2c(C=O)nc(N)[nH]c2=O)c2ccccc12 | 92.7%
CCN(CC)CCOC(=O)C(c1ccccc1)(c1ccccc1)C(C)C | 66.8%
COc1ccc(C(=O)N2NC(=O)/C(=C/c3cn(-c4ccccc4)nc3-c3ccccc3)N=C2c2ccccc2)cc1 | 95.6%
CC(C)(C)OC(=O)NC(CSCc1ccccc1)C(=O)ON1C(=O)CCC1=O (stereo not drawn) | 112%
COc1ccc(C2=C(c3cc(OC)c(OC)c(OC)c3)C(=O)CC2)cc1 | 53.5%
COc1ccc(C(=O)N2NC(=O)/C(=C/c3ccccc3F)N=C2c2ccccc2)cc1 | 98.9%
C/C(=C\c1ccc(OCC(=O)O)c(Cl)c1Cl)[N+](=O)[O-] | 93.9%
COc1ccc(-c2cc3c(OC)c(OC)c(OC)cc3oc2=O)cc1 | 57.1%
COc1ccc(Nc2ncccc2C(=O)NCc2cn(Cc3cccc(Oc4ccccc4)c3)nn2)c(OC)c1 | 44.8%
CC(=O)Nc1scc[n+]1Cc1ccccc1 | 87.4%
COc1cc2c(c(OC)c1OC)-c1ccc(N)c(=O)cc1[C@@H](NC(C)=O)CC2 | 19.1%

SMILES | growth
O=C([O][Sn]([O]C(=O)c1ccccn1)([c]1ccccc1)[c]1ccccc1)c1ccccn1 | 76.5%
COC(OC)c1ccccc1 | 95.4%
Fc1ccc(Nc2nc(NCCNc3ccnc4cc(Cl)ccc34)nc(N3CCOCC3)n2)cc1 | 76.9%
COc1ccc(-c2nc3sc(-c4cc(OC)c(OC)c(OC)c4)nn3c2/C=C2/C(=O)Nc3ccc(F)cc32)cc1 | 4.52% (active)
Cc1ccc(S(=O)(=O)n2cc(C(=O)C(=O)Nc3ccncc3)c3ccccc32)cc1 | 42.1%
COc1ccc(Nc2ncccc2C(=O)NCc2cn(Cc3cccc(Oc4ccccc4)c3)nn2)cc1 | 42.3%
CC1=C(C#N)C(=O)NC(C)C1 (stereo not drawn) | 103%
Cc1cc(C2=NNC(=O)Cc3cc4c(cc32)OCCO4)cc(C)c1N | 40.4%
CCOC(=O)C1=C(C)NC(C)=C(C(=O)OCC)C1(C)C | 107%
O=C(Nc1ccncc1)C(=O)c1cn(S(=O)(=O)c2ccc(Br)cc2)c2ccccc12 | 40.6%
CC1CCC(C)N(C)C1 (stereo not drawn) | 101%
CCC(C)/C(=C\C#N)NCCCN/C(=C/C#N)C(C)CC (stereo not drawn) | 96.5%
CC1(c2ccc(Cl)cc2)OC(=O)CC(=O)O1 | 94.9%
CCN(CC)CCOc1ccc(Cl)c(C)c1 | 102%
Nc1cccc(Cl)c1N | 96.4%
O=[N+]([O-])c1cc(Cl)c2[nH]c3c(Cl)cc([N+](=O)[O-])cc3c2c1 | -34.1% (active)
CSc1nc2c(c(=O)[nH]1)C(c1ccc(C)cc1)C=C(C(=O)O)N2 (stereo not drawn) | 88.6%
COc1cc(/C=C/C(=O)/C=C/c2cc(OC)c3c(c2)OCO3)cc2c1OCO2 | 92.6%
Oc1ccccc1/C=N/NC(=S)NC1CC2C=CC1C2 (stereo not drawn) | 67.1%
